Assay results as given in PMC4336329 (PLoS ONE, 2015).
Screen size: about 310,000 compounds; about 14,000 (4.5%) showed an effect of 50% or more. The effect is printed as a negative number. For the sample, strong results were picked, then their nearest neighbours and some compounds at random.

molecular target: human ether-à-go-go-related gene (hERG) potassium channel (human, UniProt Q12809); experiment: primary screen, population patch clamp on CHO cells stably expressing hERG; higher = less effect of the substance
Sequence (Q12809 whole entry, looked up): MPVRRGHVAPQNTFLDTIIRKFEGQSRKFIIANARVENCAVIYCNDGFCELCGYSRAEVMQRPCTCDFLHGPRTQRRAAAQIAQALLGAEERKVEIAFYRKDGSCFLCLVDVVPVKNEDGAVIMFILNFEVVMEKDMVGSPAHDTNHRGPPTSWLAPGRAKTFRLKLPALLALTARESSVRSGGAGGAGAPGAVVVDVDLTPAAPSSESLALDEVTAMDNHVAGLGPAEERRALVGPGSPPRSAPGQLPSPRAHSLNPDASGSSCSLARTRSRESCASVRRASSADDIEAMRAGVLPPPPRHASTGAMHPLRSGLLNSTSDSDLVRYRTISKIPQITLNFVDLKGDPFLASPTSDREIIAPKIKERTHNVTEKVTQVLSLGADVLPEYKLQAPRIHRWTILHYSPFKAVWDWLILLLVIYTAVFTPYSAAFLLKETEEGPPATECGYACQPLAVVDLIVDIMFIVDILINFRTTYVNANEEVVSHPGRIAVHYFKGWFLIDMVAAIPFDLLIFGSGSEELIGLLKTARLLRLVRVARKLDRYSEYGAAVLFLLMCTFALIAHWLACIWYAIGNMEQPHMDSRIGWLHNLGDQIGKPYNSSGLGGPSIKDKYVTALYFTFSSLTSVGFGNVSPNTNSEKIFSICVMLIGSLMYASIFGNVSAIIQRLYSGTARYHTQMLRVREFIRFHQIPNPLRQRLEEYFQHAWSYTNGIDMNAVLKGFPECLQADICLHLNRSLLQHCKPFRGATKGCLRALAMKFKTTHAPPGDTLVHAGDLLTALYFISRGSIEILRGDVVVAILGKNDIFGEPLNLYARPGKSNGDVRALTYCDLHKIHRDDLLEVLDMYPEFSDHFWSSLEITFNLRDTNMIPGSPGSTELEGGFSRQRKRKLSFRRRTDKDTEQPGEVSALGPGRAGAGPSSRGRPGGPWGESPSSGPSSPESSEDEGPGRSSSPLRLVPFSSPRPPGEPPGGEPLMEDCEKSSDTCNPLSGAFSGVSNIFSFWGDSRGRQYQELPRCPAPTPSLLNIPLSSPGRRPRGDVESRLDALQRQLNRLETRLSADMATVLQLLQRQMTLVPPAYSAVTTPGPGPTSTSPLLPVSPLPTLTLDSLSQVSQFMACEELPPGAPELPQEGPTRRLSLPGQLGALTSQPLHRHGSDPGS
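Note: peak tail current of the secondary pulse compared with the same well before compound.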

Structure (SMILES)	hERG current change (%, negative = inhibition) at 10uM
COc1ccccc1N1CCN(S(=O)(=O)CCNC(=O)C2CCCCC2)CC1	-20.7%
Cc1cc(C(=O)Nc2ccccc2C)n(-c2ccccc2)n1	16.5%
COc1ccc(N2CCOCC2)c(NC(=O)c2cccnc2)c1	12.8%
O=C(NCc1ccc(F)cc1)c1ccc(N2CCOCC2)c([N+](=O)[O-])c1	-39.6%
Cl.N=c1n(CCO)c2ccccc2n1CCN1CCCCC1	6.77%
C/C(CC(=O)Nc1ccc2c(c1)OCO2)=N\NC(=O)OC(C)(C)C	-5.1%
CCOc1cccc(CN2CCC(n3nccc3NC(=O)c3ccc4c(c3)OCO4)CC2)c1	-43.2%
CC1CCC(N(C)C2CCN(C)CC2)CC1 (centres unmarked)	11.3%
Cc1ccc(C(C#N)c2ccc3c(C(F)(F)F)cc(C(F)(F)F)nc3n2)cc1 (centres unmarked)	11.1%
CCC[N+](C)(C)C(C)C(OC(C)=O)c1ccccc1.[I-] (centres unmarked)	15.5%
CCCNC(=O)c1[nH]c(C)c(C(C)=O)c1C	19.3%
O=C1CC2OCC=C3CN4CCC56c7cc([N+](=O)[O-])ccc7N1C5C2C3CC46 (centres unmarked)	-22.4%
CC(C(Sc1ccccc1N)c1ccccc1)[N+](=O)[O-] (centres unmarked)	7.82%
O=C(O)C(=O)O.O=[N+]([O-])c1ccc(N2CCN(Cc3ccc([N+](=O)[O-])o3)CC2)cc1	-71.1%
CCN(CC)C(=O)N1CCC(NC(=O)c2ccccc2)CC1	12.6%
O=C(c1c(F)cccc1F)N1CCCC(c2nc(-c3ccc(F)cc3)no2)C1 (centres unmarked)	-6.69%
CCN(CC)CCCN=Cc1c(O)n(CCc2ccc(F)cc2)c(=O)[nH]c1=O	-56.1%
CSC1=C(C#N)C(c2ccc(Cl)cc2)C2=C(CC(C)(C)CC2=O)N1 (centres unmarked)	-6.94%
O=C(CSc1nc2ccccc2c2nc3ccccc3n12)NCc1ccco1	-8.55%
COc1ccc(C(=O)NCCc2ccccc2F)cc1OC1CCN(C(C)=O)CC1	4.19%
CCC(=O)N1CCN(c2ccc(NC(=O)c3cc4ccccc4o3)cc2)CC1	-23.3%
CCN(CC)CCC(c1ccc2c(c1)OCO2)c1c(OC)cc(OC)c2ccc(=O)oc12 (centres unmarked)	-46.2%

Structure (SMILES)	hERG current change (%, negative = inhibition) at 10uM
Cl.NCCNc1ccc([N+](=O)[O-])cc1	-6.16%
COC(=O)C1(CC2CC(c3ccccc3)=NO2)CCN(C(=O)OC(C)(C)C)CC1 (centres unmarked)	-11.4%
CCN1/C(=C/c2ccc3ccc(C)cc3[n+]2CC)Sc2ccccc21.[I-]	-81.1%
S=C1NCN(Cc2cccnc2)CN1Cc1ccccc1	22.8%
COc1cccc(NC(=O)[C@H](CC(C)C)NC(=O)[C@@H]2Cc3ccccc3CN2)c1	-16%
CN(C)c1ccc(C(=O)c2ccc(N(C)C)c(N)c2)cc1N	-3.79%
COC(=O)CCC(=O)NNC(=O)c1cccc(Cl)c1	16.4%
Cn1cnc2c(oc3ccccc32)c1=O	9.26%
CCOc1ccc(NC(=O)C2CCCN(c3nn4c(=O)cc(C)nc4s3)C2)cc1 (centres unmarked)	-7.14%
O=C(N/N=C\c1ccco1)Nc1cccc(Cl)c1	-5.83%
CN1Cc2ccccc2CC1CNCc1c(C(=O)N2CCCC2)nc2ccccn12 (centres unmarked)	-73.5%
CCN(CC)c1ccc(/C=N/NC(=O)c2cccc(S(=O)(=O)N3CCOCC3)c2)cc1	-24.4%
COc1ccc(C(=O)N2CCN(C3CCCCC3)CC2)cc1OC.O=C(O)C(=O)O	-73.6%
CCCNC(=O)c1ccc(N2CCC3(CC2)CC(c2ccccc2)=NO3)c([N+](=O)[O-])c1	-53%
CC(C)c1ccccc1OCCCCCN1CCOCC1	-13.5%
CNC(=S)Nc1cc(C(=O)N2CCCC2)ccc1N1CCCC1	28.1%
CCn1c(COc2ccccc2OC)nnc1SCC#N	-3.43%
Cc1oc(S(=O)(=O)N2CCCC2)cc1C(=O)Nc1ccccc1	7.38%
O=C(NCCc1nc2ccccc2[nH]1)c1ccc(Br)o1	3.87%
NC(CO)(CO)CO.O=C(c1ccccc1)c1ccc2n1CCC2C(=O)O (centres unmarked)	-3.5%
Cc1ccccc1CC1CCN(CCCNC(=O)Nc2ccccc2)CC1	-68.5%
O=C(O)C(O)C(O)C(=O)O.O=C(c1ccc(F)cc1)C1CCN(CCn2c(=O)[nH]c3ccccc3c2=O)CC1	-51.8%
